We go through 9 molecules from PubChem BioAssay (NCI).

Test [1] can be described thus: NCI Yeast Anticancer Drug Screen. Data for the rad50 strain (AID 155).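 Also: 0% = growth of vehicle-only cultures of the same strain.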 The conditions noted are these: S. cerevisiae rad50 strain growth inhibition, stronger effect = higher value. In a few lines:
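DNA repair mutant yeast, compound exposure, growth read-out; inhibition is taken relative to vehicle.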

Test [2] can be described thus: NCI Yeast Anticancer Drug Screen. Data for the mec2-1 strain (AID 157). The conditions noted are these: S. cerevisiae mec2-1 strain, stronger effect = higher value. The essentials:
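Test agents were screened against the mec2-1 yeast strain, with defined DNA repair or cell cycle alteration. Growth was scored as inhibition against vehicle-only controls.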

Test [3] is described as follows: NCI Yeast Anticancer Drug Screen. Data for the sgs1 mgt1 strain (AID 161).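 Also: 0% = growth of cultures given vehicle only.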 The conditions noted are these: S. cerevisiae sgs1 mgt1 strain, stronger effect = higher value. In a few lines: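 Inhibition of yeast growth, normalised to vehicle-treated controls, is reported for a strain bearing genetic alterations in DNA damage repair.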
Test [4] in a line: NCI Yeast Anticancer Drug Screen. Data for the cln2 rad14 strain (AID 165).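 Also: 0% = growth equal to vehicle treated cultures.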 The conditions noted are these: S. cerevisiae cln2 rad14 strain, stronger effect = higher value. In a few lines: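 Growth of compound-exposed yeast (cln2 rad14 genotype) measured and expressed as inhibition relative to vehicle.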
A short description of test [5]: NCI Yeast Anticancer Drug Screen. Data for the bub3 strain (AID 167). The conditions noted are these: S. cerevisiae bub3 mutant strain, stronger effect = higher value. The essentials:
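In this screen, a yeast mutant lacking normal mitotic checkpoint function is challenged with compound. Relative growth versus vehicle gives the inhibition value.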

The nature of test [6]: NCI Yeast Anticancer Drug Screen. Data for the mlh1 rad18 strain (AID 175). The conditions noted are these: S. cerevisiae mlh1 rad18 strain growth inhibition, stronger effect = higher value. The essentials: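 In this whole-cell yeast screen, a strain with altered DNA damage repair is challenged with compound, and its growth is measured against matched vehicle-treated controls.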
[7] abbreviates: at 5.0 µM (retest, dose inferred, filed as 0.5).
Setting [8] is: at 50.0 µM (retest, dose inferred, filed as 5.0).

About 79,000 compounds went through this panel and 15% of them were active in at least one assay; those are over-represented in the sample as a whole. Values without a mark were called inactive. Activity calls are given as the source filed them. Rule as the data show it: active = growth inhibition above about 70%; inactive = the rest. Where a SMILES comes first, the peptide text is derived from it. The star is where a group is joined. Trt = c1ccc(C(c2ccccc2)(c2ccccc2)*)cc1; Cbz = O=C(OCc1ccccc1)*

As to `O=Cc1ccc(/C=N\Nc2ccccc2)cc1`, the growth inhibition in test [1] (setting [7]) is 1%; in test [1] (setting [8]), 12%; in test [1] (at 50.0 µM) it was 82.3% (active); in test [2] (setting [7]), -5%; in test [2] (setting [8]), 0%; in test [2] (at 50.0 µM), 33.2%. Further, the growth inhibition was -3% in test [3] (setting [7]); -4% in test [3] (setting [8]); 41.9% in test [3] (at 50.0 µM); 1% in test [4] (setting [7]); 7% in test [4] (setting [8]); 34.1% in test [4] (at 50.0 µM). Moreover, the growth inhibition in test [5] (setting [7]) was -1%; in test [5] (setting [8]), 12%; in test [5] (at 50.0 µM) it was -9.55%; in test [6] (setting [7]), 4%; in test [6] (setting [8]), 30%; in test [6] (at 50.0 µM) it was 92.3% (active).
Consider `CCC(=O)N(CCC(C)C)c1ccccc1`, for which the growth inhibition is 3% in test [1] (setting [7]); 7% in test [1] (setting [8]); 11.8% in test [1] (at 50.0 µM); -2% in test [2] (setting [7]); 2% in test [2] (setting [8]); -2.15% in test [2] (at 50.0 µM). Moreover, the growth inhibition in test [3] (setting [7]) was 0%; in test [3] (setting [8]), 1%; in test [3] (at 50.0 µM), -8.65%; in test [4] (setting [7]) it was 3%; in test [4] (setting [8]) it was 4%; in test [4] (at 50.0 µM), 41.1%. In addition, the growth inhibition in test [5] (setting [7]) was 3%; in test [5] (setting [8]) it was -11%; in test [5] (at 50.0 µM), -18.6%; in test [6] (setting [7]), 3%; in test [6] (setting [8]), 2%; in test [6] (at 50.0 µM), -11.9%.
For `COc1cc(N=Nc2ccccc2)cc(/C=N/NC(N)=S)c1O`, the growth inhibition in test [1] (setting [7]) was -2%; in test [1] (setting [8]) it was 46%; in test [1] (at 50.0 µM), 73.8% (active); in test [2] (setting [7]) it was 3%; in test [2] (setting [8]), 59%; in test [2] (at 50.0 µM), 67.2%. The growth inhibition in test [3] (setting [7]) is 9%; in test [3] (setting [8]) it was 85% (active); in test [3] (at 50.0 µM), 88.8% (active); in test [4] (setting [7]) it was -9%; in test [4] (setting [8]) it was 37%; in test [4] (at 50.0 µM), 78.8% (active). The growth inhibition in test [5] (setting [7]) was 1%; in test [5] (setting [8]), 61%; in test [5] (at 50.0 µM), 58.3%; in test [6] (setting [7]), 4%; in test [6] (setting [8]) it was 73% (active); in test [6] (at 50.0 µM), 90.8% (active).
For the molecule `CCN1CCC(O)(/C=C/c2ccccc2C)C(C(=O)/C=C/c2ccccc2C)C1` (configuration not stated), the growth inhibition in test [1] (setting [7]) was 8%; in test [1] (setting [8]), 84% (active); in test [1] (at 50.0 µM), 94.4% (active); in test [2] (setting [7]), -2%; in test [2] (setting [8]) it was 74% (active); in test [2] (at 50.0 µM), 98.2% (active). The growth inhibition was 3% in test [3] (setting [7]); 83% (active) in test [3] (setting [8]); 99.4% (active) in test [3] (at 50.0 µM); -2% in test [4] (setting [7]); 54% in test [4] (setting [8]); 92.2% (active) in test [4] (at 50.0 µM). The growth inhibition in test [5] (setting [7]) was 8%; in test [5] (setting [8]), 83% (active); in test [5] (at 50.0 µM), 98.5% (active); in test [6] (setting [7]) it was 4%; in test [6] (setting [8]), 93% (active); in test [6] (at 50.0 µM), 99.5% (active).
On to `CCCCCC/C=C\C=O`, for which the growth inhibition is -1% in test [1] (setting [7]); 4% in test [1] (setting [8]); 67.7% in test [1] (at 50.0 µM); -6% in test [2] (setting [7]); 13% in test [2] (setting [8]); 37.1% in test [2] (at 50.0 µM). Further, the growth inhibition was 3% in test [3] (setting [7]); 17% in test [3] (setting [8]); 64% in test [3] (at 50.0 µM); -6% in test [4] (setting [7]); 12% in test [4] (setting [8]); 52% in test [4] (at 50.0 µM). Further, the growth inhibition in test [5] (setting [7]) is -2%; in test [5] (setting [8]), 6%; in test [5] (at 50.0 µM), 79.5% (active); in test [6] (setting [7]), 0%; in test [6] (setting [8]), 5%; in test [6] (at 50.0 µM), 51.4%.
As to `CCOC(=O)CCC(NC(=O)C(CSC(c1ccccc1)(c1ccccc1)c1ccccc1)NC(=O)OCc1ccccc1)C(=O)NC(CCC(=O)OCC)C(=O)NC(CCC(=O)OCC)C(=O)NC(CCC(=O)OCC)C(=O)NC(CSC(c1ccccc1)(c1ccccc1)c1ccccc1)C(=O)OC` (configuration not stated) (Cbz-C(Trt)E(OEt)E(OEt)E(OEt)E(OEt)C(Trt)-OMe; configuration not given here), the growth inhibition is 1% in test [1] (setting [7]); 67% in test [1] (setting [8]); 74.2% (active) in test [1] (at 50.0 µM); -7% in test [2] (setting [7]); 63% in test [2] (setting [8]); 75.8% (active) in test [2] (at 50.0 µM). The growth inhibition is -1% in test [3] (setting [7]); 61% in test [3] (setting [8]); 68% in test [3] (at 50.0 µM); 7% in test [4] (setting [7]); 70% (active) in test [4] (setting [8]); 82.3% (active) in test [4] (at 50.0 µM). For the same molecule, the growth inhibition in test [5] (setting [7]) was -4%; in test [5] (setting [8]) it was 58%; in test [5] (at 50.0 µM), 72.2% (active); in test [6] (setting [7]), 2%; in test [6] (setting [8]), 73% (active); in test [6] (at 50.0 µM), 75.6% (active).
Turning to `O=S(=O)(NC(=S)Nc1ccccc1)c1ccc(Br)cc1`, the growth inhibition in test [1] (setting [7]) was -4%; in test [1] (setting [8]) it was 24%; in test [1] (at 50.0 µM) it was 42.9%; in test [2] (setting [7]), -3%; in test [2] (setting [8]), 50%; in test [2] (at 50.0 µM), 47.1%. Further, the growth inhibition in test [3] (setting [7]) is 7%; in test [3] (setting [8]), 53%; in test [3] (at 50.0 µM) it was 37.5%; in test [4] (setting [7]), -1%; in test [4] (setting [8]), 2%; in test [4] (at 50.0 µM), 79.5% (active). For the same molecule, the growth inhibition in test [5] (setting [7]) was -3%; in test [5] (setting [8]), 42%; in test [5] (at 50.0 µM), 67.8%; in test [6] (setting [7]), 21%; in test [6] (setting [8]), 68%; in test [6] (at 50.0 µM) it was 65.8%.
For the molecule `CCCCCCCCCCCCCCNCCC(=O)O`, the growth inhibition is -8% in test [1] (setting [7]); 99% (active) in test [1] (setting [8]); 99.1% (active) in test [1] (at 50.0 µM); 23% in test [2] (setting [7]); 100% (active) in test [2] (setting [8]); 99.5% (active) in test [2] (at 50.0 µM). Further, the growth inhibition in test [3] (setting [7]) is 2%; in test [3] (setting [8]), 98% (active); in test [3] (at 50.0 µM), 99.1% (active); in test [4] (setting [7]) it was -8%; in test [4] (setting [8]) it was 99% (active); in test [4] (at 50.0 µM) it was 99.2% (active). Further, the growth inhibition in test [5] (setting [7]) is -6%; in test [5] (setting [8]) it was 99% (active); in test [5] (at 50.0 µM), 99.3% (active); in test [6] (setting [7]) it was -13%; in test [6] (setting [8]), 99% (active); in test [6] (at 50.0 µM), 99.3% (active).
As for `CN1C(=O)c2cccc3c([N+](=O)[O-])ccc(c23)C1=O`, the growth inhibition is -2% in test [1] (setting [7]); 55% in test [1] (setting [8]); 79.3% (active) in test [1] (at 50.0 µM); -30% in test [2] (setting [7]); 65% in test [2] (setting [8]); 17% in test [2] (at 50.0 µM). The growth inhibition is 3% in test [3] (setting [7]); 68% in test [3] (setting [8]); 73.2% (active) in test [3] (at 50.0 µM); 10% in test [4] (setting [7]); 84% (active) in test [4] (setting [8]); 56.1% in test [4] (at 50.0 µM). Also, the growth inhibition is -9% in test [5] (setting [7]); 80% (active) in test [5] (setting [8]); 10.2% in test [5] (at 50.0 µM); 15% in test [6] (setting [7]); 75% (active) in test [6] (setting [8]); 27.6% in test [6] (at 50.0 µM).
